From PubChem BioAssay (NCI) come the findings set out here.

Test systems include SR leukemia; OVCAR-8 ovarian; OVCAR-5 ovarian; SK-OV-3 ovarian; IGROV1 ovarian; OVCAR-3 ovarian; HS 578T breast; NCI/ADR-RES ovarian; T-47D breast; BT-549 breast; MDA-MB-435 melanoma; SW-620 colon; MCF7 breast; HCT-116 colon; HCC-2998 colon; KM12 colon; RPMI-8226 leukemia; OVCAR-4 ovarian.
What all share (assay): NCI-60 one-dose screen, 48 h (100 = growth as untreated, 0 = no growth, -100 = all killed)
Holding throughout (conditions): 10 µM unless noted

The panel holds about 83,000 compounds, 20% with a hit somewhere; the sample as a whole holds those more often.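 In brief: 96-well plates, 48 h treatment, single concentration, percent growth endpoint.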 Unmarked numbers belong to inactive results. Calls of active or inactive are those of the source. How the source made its calls: active means growth percent below 10; inactive means the rest.

As for `Nc1c(C(=O)Nc2cccc(C(F)(F)F)c2)sc2nc3c(cc12)CCCCCC3`, the growth in the experiment with SR leukemia was 21.1%; in the experiment with OVCAR-8 ovarian, -37.4% (active); in the experiment on OVCAR-5 ovarian it was 12.8%; with SK-OV-3 ovarian, 2.08% (active); in the experiment with IGROV1 ovarian, 14.6%; with OVCAR-3 ovarian, 0.0711% (active). For the same molecule, the growth in the experiment with HS 578T breast was 29.5%; in the experiment on NCI/ADR-RES ovarian it was 12%; in the experiment on T-47D breast, -7% (active); with BT-549 breast, 59.6%; in the experiment with MDA-MB-435 melanoma it was 31%; in the experiment on SW-620 colon, 46%. Also, the growth with MCF7 breast is 20.4%; with HCT-116 colon, -18.1% (active); with HCC-2998 colon it was 37.1%; with KM12 colon it was 30.1%.

With `CCCCCCC[C@@H](O)CC(=O)N[C@H](CCCCN)C(=O)N[C@H](Cc1c[nH]c2ccccc12)C(=O)NC(CCCCN)C(=O)N[C@H](CC(C)C)C(=O)N[C@H](Cc1ccccc1)C(=O)N[C@H](CCCCN)C(=O)N[C@H](CCCCN)C(=O)N[C@H](CC(C)C)C(=O)N1CCCC1C(=O)N[C@H](CCCCN)C(=O)N[C@H](Cc1ccccc1)C(=O)N[C@H](CC(C)C)C(=O)N[C@H](Cc1c[nH]cn1)C(=O)N[C@H](CC(C)C)C(=O)N[C@H](C)C(=O)N[C@H](CCCCN)C(=O)N[C@H](CCCCN)C(=O)N[C@H](Cc1ccccc1)C(=O)O` (some centres undefined), the growth with SR leukemia was -13.1% (active); in the experiment on OVCAR-8 ovarian it was -11.1% (active); in the experiment with OVCAR-5 ovarian, -63% (active); in the experiment on SK-OV-3 ovarian, -62.8% (active); in the experiment with IGROV1 ovarian it was -29.4% (active); with OVCAR-3 ovarian, -41.3% (active). The growth with HS 578T breast was -42.4% (active); with NCI/ADR-RES ovarian it was -23.6% (active); in the experiment on T-47D breast, -39.9% (active); in the experiment on BT-549 breast, -43% (active); in the experiment with MDA-MB-435 melanoma it was -38.7% (active); in the experiment on SW-620 colon it was -52.2% (active). Also, the growth in the experiment with MCF7 breast is -23.8% (active); in the experiment with HCT-116 colon, -35.7% (active); in the experiment on HCC-2998 colon, -49.2% (active); in the experiment with KM12 colon, -63% (active).

For the molecule `CC/C(=C(\c1ccc(O)cc1)c1ccc(OCCN(C)CCN(C)C(=O)CCC(=O)c2c(C)[nH]c(/C=C3\N=C(c4ccc[nH]4)C=C3OC)c2C)cc1)c1ccccc1`, the growth in the experiment with SR leukemia was 58.6%; with OVCAR-8 ovarian, 89.9%; in the experiment on OVCAR-5 ovarian, 99.6%; in the experiment with SK-OV-3 ovarian it was 111%; in the experiment on IGROV1 ovarian, 81.6%; in the experiment with OVCAR-3 ovarian it was 89.1%. The growth in the experiment on HS 578T breast is 83.6%; in the experiment on NCI/ADR-RES ovarian, 79.8%; with T-47D breast, 69.3%; in the experiment with BT-549 breast it was 103%; in the experiment on MDA-MB-435 melanoma, 63.8%; in the experiment on SW-620 colon it was 66.2%. The growth in the experiment with MCF7 breast was 34.3%; with HCT-116 colon, 65.2%; in the experiment on HCC-2998 colon it was 92.2%; with KM12 colon it was 42.4%.

Take `c1cc(-c2ccc3c(c2)OCO3)n2nccc2n1`: the growth in the experiment on RPMI-8226 leukemia is 97.1%; in the experiment with OVCAR-8 ovarian, 98.6%; in the experiment on OVCAR-5 ovarian it was 94.2%; in the experiment on OVCAR-4 ovarian, 98.1%; in the experiment with SK-OV-3 ovarian it was 106%; with IGROV1 ovarian, 102%. Moreover, the growth with OVCAR-3 ovarian is 103%; in the experiment with HS 578T breast, 105%; in the experiment with NCI/ADR-RES ovarian, 107%; in the experiment with T-47D breast, 88.2%; with BT-549 breast, 101%; with MDA-MB-435 melanoma, 98.2%. The growth in the experiment with SW-620 colon was 105%; in the experiment on MCF7 breast, 89.9%; with HCT-116 colon, 102%; in the experiment with HCC-2998 colon it was 86.9%.

Consider `Cc1ccc(Nc2ncnc3c2sc2ncccc23)cc1`, for which the growth in the experiment with RPMI-8226 leukemia is 105%; in the experiment with OVCAR-8 ovarian it was 98.1%; in the experiment with OVCAR-5 ovarian, 101%; in the experiment on OVCAR-4 ovarian it was 109%; in the experiment on SK-OV-3 ovarian it was 101%; with IGROV1 ovarian, 105%. The growth was 109% with OVCAR-3 ovarian; 102% in the experiment with HS 578T breast; 98.8% in the experiment with NCI/ADR-RES ovarian; 95.9% with T-47D breast; 111% in the experiment on BT-549 breast; 108% in the experiment with MDA-MB-435 melanoma. The growth in the experiment on SW-620 colon is 99.8%; in the experiment with MCF7 breast it was 92.8%; in the experiment on HCT-116 colon, 106%; with HCC-2998 colon, 103%; in the experiment on KM12 colon, 105%.

On to `CCN(CC)S(=O)(=O)c1ccc2[nH]c(=O)cc(C(=O)Nc3ccc(OC)cc3OC)c2c1`, for which the growth in the experiment with RPMI-8226 leukemia is 108%; in the experiment on OVCAR-8 ovarian, 109%; in the experiment on OVCAR-5 ovarian, 100%; in the experiment on OVCAR-4 ovarian, 115%; in the experiment with SK-OV-3 ovarian it was 108%; in the experiment on IGROV1 ovarian, 34.4%. Also, the growth with OVCAR-3 ovarian was 118%; with HS 578T breast, 103%; in the experiment with NCI/ADR-RES ovarian it was 99.6%; with T-47D breast, 101%; in the experiment on BT-549 breast, 136%; with MDA-MB-435 melanoma, 108%. In addition, the growth in the experiment with SW-620 colon is 108%; in the experiment with MCF7 breast, 99.6%; in the experiment on HCT-116 colon, 97.3%; in the experiment on HCC-2998 colon it was 75.3%; in the experiment on KM12 colon, 110%.

As for `COc1cccc(/C=C2\SC(N3CCN(c4ccccn4)CC3)=NC2=O)c1`, the growth in the experiment with RPMI-8226 leukemia is 85.8%; with OVCAR-8 ovarian, 100%; in the experiment on OVCAR-5 ovarian it was 113%; with OVCAR-4 ovarian, 110%; in the experiment on SK-OV-3 ovarian, 111%; with IGROV1 ovarian it was 103%. Further, the growth in the experiment with OVCAR-3 ovarian is 100%; in the experiment on HS 578T breast it was 95.8%; in the experiment on NCI/ADR-RES ovarian it was 103%; with T-47D breast, 95%; with BT-549 breast, 112%; in the experiment with MDA-MB-435 melanoma, 108%. In addition, the growth was 97.9% with SW-620 colon; 94.8% in the experiment on MCF7 breast; 103% in the experiment with HCT-116 colon; 99.4% with HCC-2998 colon; 97.4% in the experiment on KM12 colon.

Regarding `Cc1cc(C(=O)CSc2nc3ccccc3c(=O)[nH]2)c(C)n1C`, the growth with RPMI-8226 leukemia is 91.6%; with OVCAR-8 ovarian, 96.4%; in the experiment on OVCAR-5 ovarian, 90.8%; in the experiment with OVCAR-4 ovarian, 123%; in the experiment with SK-OV-3 ovarian, 108%; with IGROV1 ovarian, -33.9% (active). Further, the growth in the experiment with OVCAR-3 ovarian was 91%; in the experiment on HS 578T breast, -35.7% (active); in the experiment with NCI/ADR-RES ovarian, 103%; with T-47D breast, 79.9%; in the experiment on BT-549 breast, 89.8%; with MDA-MB-435 melanoma it was 101%. Further, the growth with SW-620 colon was 102%; in the experiment with MCF7 breast, 95.1%; in the experiment with HCT-116 colon, 106%; in the experiment with HCC-2998 colon, 72.9%; in the experiment on KM12 colon it was 96.7%.

As for `Cc1nc2sccn2c1-c1csc(Nc2ccccc2Cl)n1`, the growth in the experiment on RPMI-8226 leukemia is 38.9%; with OVCAR-8 ovarian it was 53%; with OVCAR-5 ovarian, 54.9%; in the experiment with OVCAR-4 ovarian, 47.3%; with SK-OV-3 ovarian, 75.9%; with IGROV1 ovarian it was 60.5%. The growth was 47.7% in the experiment with OVCAR-3 ovarian; 76.7% in the experiment with HS 578T breast; 21.6% in the experiment with NCI/ADR-RES ovarian; 41% in the experiment on T-47D breast; 40.6% in the experiment with BT-549 breast; 2.78% (active) with MDA-MB-435 melanoma. The growth in the experiment on SW-620 colon was 33.1%; in the experiment on MCF7 breast, 33.9%; with HCT-116 colon, 27.8%; in the experiment on HCC-2998 colon, 63.8%; in the experiment on KM12 colon it was 29.6%.
